The source of these data is PubChem BioAssay.

Structures are written as SMILES. Active and inactive are the calls of the source.

Experiment [1] deals with Human papillomavirus type 1a protein E7 (residues 44-93). The experiment is described as follows: HPV1a E7 fragment binders on microarrays, primary screen, biochemical, small-molecule microarray, residues 44-93, 635 nm fluorescence (AID 1108).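 Further: E7 fragment applied at 1 µg/mL in TBST for 1 h at 4 C; score combines spot fluorescence with its signal to noise ratio.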 Particulars: small-molecule microarray binding, fluorescence 635 nm; higher = more signal.
The nature of experiment [2]: modulators of HCV replicon luciferase signal, primary screen, HCV replication inhibitor project, Huh7 cells, luciferase reporter (AID 1109).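 Further: huh7 hepatoma cells harbouring a luciferase neomycin HCV replicon reporter; luciferase luminescence as measure of HCV replicon replication; test concentration not given here.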 Particulars: 48 h, higher = more signal.
Experiment [3] deals with Left-right determination factor 2 (Homo sapiens) (UniProt O00292). As to the kind of experiment: LEFTY2 binders on small-molecule microarrays, primary screen, biochemical, small-molecule microarray, 635 nm fluorescence scan (AID 1110). To be noted: LEFTY2 binding, higher = more signal.
Chain of Left-right determination factor 2 (Homo sapiens) (O00292 whole entry, looked up): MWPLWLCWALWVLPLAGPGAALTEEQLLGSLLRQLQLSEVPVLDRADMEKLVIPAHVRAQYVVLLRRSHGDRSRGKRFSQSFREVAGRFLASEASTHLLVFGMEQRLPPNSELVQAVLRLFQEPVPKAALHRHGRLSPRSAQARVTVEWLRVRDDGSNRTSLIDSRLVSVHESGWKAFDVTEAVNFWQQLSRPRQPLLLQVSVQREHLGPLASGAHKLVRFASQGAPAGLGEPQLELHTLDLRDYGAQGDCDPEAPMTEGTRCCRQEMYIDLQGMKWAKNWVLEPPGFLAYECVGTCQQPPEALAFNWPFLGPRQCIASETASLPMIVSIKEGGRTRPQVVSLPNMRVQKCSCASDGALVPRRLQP
Experiment [4] addresses Calmodulin-1 (Homo sapiens) (UniProt P0DP23). The experiment is described as follows: CALM1 binders on microarrays, EGTA buffer, profiling panel, biochemical, small-molecule microarray, Cy5-labelled CALM1 (AID 1111).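 Further: labelled calmodulin applied in Tris saline Tween buffer holding calcium plus EGTA and DTT.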 Particulars: Cy5-CALM1 binding fluorescence, higher = more signal.
The target is the same in experiment [5]. The experiment is described as follows: calcium-bound CALM1 binders on microarrays, profiling panel, artefact control for SMM control-protein annotation, biochemical, small-molecule microarray, Cy5-labelled CALM1, plus calcium (AID 1112).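 Further: score merges spot fluorescence with signal to noise from triplicate slides.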 Particulars: Cy5-CALM1 binding fluorescence, higher = more signal.
Experiment [6] in a line: small-molecule microarray binders of probe aWnt5a, primary screen, biochemical, biotinylated probe, 635/667 nm fluorescence (AID 1113).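 Further: score merges 667 nm fluorescence intensity with signal-to-noise per printed feature.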 To be noted: higher = more signal.
Experiment [7] is described as follows: small-molecule microarray binders of probe aShh, primary screen, biochemical, biotinylated probe, 635/667 nm fluorescence (AID 1114).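 Further: probe is biotin-labelled aShh protein from a stem cell growth factor screen; measures binding of labelled protein to compounds printed on the slide; score merges feature fluorescence at 667 nm with signal-to-noise.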 Particulars: higher = more signal.
Experiment [8] is described as follows: small-molecule microarray binders of probe aNog, primary screen, biochemical, biotinylated probe, 635/667 nm fluorescence (AID 1115).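 Further: probe is biotinylated aNog protein used at 0.15 µg/mL for 1 h at 4 C; z-score combines 667 nm fluorescence of each spot with its signal to noise.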 Particulars: higher = more signal.
Experiment [9] concerns the target Torsin-1A-interacting protein 1 (Homo sapiens) (UniProt Q5JTV8). As to the kind of experiment: LAP1 binders from COS7 cell lysate, primary screen, small-molecule microarray, 635/667 nm fluorescence (AID 1116). To be noted: COS7-hLAP1 lysate binding, 635 nm fluorescence, higher = more signal.
In experiment [10] the target is Alpha-bungarotoxin (Bungarus multicinctus) (UniProt P60615). As to the kind of experiment: alpha-bungarotoxin binders on microarray, profiling panel, artefact control for SMM control protein annotation, biochemical, small-molecule microarray, Alexa647 label, 635/667 nm fluorescence (AID 1117). To be noted: alpha-BTX-A647 binding fluorescence, higher = more signal.
Chain of Alpha-bungarotoxin (Bungarus multicinctus) (P60615 whole entry, looked up): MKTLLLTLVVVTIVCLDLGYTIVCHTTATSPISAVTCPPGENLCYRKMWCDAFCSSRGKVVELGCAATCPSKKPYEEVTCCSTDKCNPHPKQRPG
The next experiment concerns the target Albumin (Bos taurus) (UniProt P02769). As to the kind of experiment: bovine serum albumin binders on microarray, profiling panel, artefact control for SMM control protein annotation, biochemical, small-molecule microarray, Alexa647 label, 635/667 nm fluorescence (AID 1118).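 Further: score merges 667 nm emission intensity and signal-to-noise per printed compound spot.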 Particulars: BSA-A647 binding, fluorescence 635 nm, higher = more signal.
Experiment [11] in a line: small-molecule microarray binders of probe aXIP, primary screen, biochemical, NeuroSMM set, 635/667 nm fluorescence (AID 1119).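 Further: probe is the protein aXip251-270 applied at 1 µg/mL to compound-printed slides; binding of probe to printed compounds measured as 667 nm fluorescence plus signal to noise.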 To be noted: higher = more signal, called active from +8 up or from −8 down.
Experiment [12] in a line: small-molecule binders of probe aNOTCH3, primary screen, biochemical, small-molecule microarray, 635/667 nm fluorescence (AID 1120).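 Further: probe is a biotin-tagged antibody raised against NOTCH3 rather than NOTCH3 protein; score merges spot fluorescence near 667 nm with spot signal to noise.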 To be noted: higher = more signal.
Experiment [13] is described as follows: small-molecule binders of probe aNOTCH2, primary screen, biochemical, small-molecule microarray, 635/667 nm fluorescence (AID 1121).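 Further: score merges feature fluorescence read at 667 nm with its signal to noise.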 Particulars: higher = more signal.
The target of experiment [14] is Carbonic anhydrase 2 (Homo sapiens) (UniProt P00918). The experiment is described as follows: CAII small-molecule binders, profiling panel, biochemical, small-molecule microarray, Alexa647-labelled CAII (AID 1122). To be noted: CAII-A647 binding fluorescence, higher = more signal.
A short description of experiment [15]: COS7 lysate on small-molecule microarray, probe aHis, 635 nm (AID 1123).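 Further: z-score combines 667nm fluorescence intensity with signal-to-noise per printed compound spot.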 To be noted: COS7 cell lysate, fluorescence, higher = more signal.
Experiment [16] is described as follows: compound binding in COS7 lysate, probe aLAP1, primary screen, cell lysate, small-molecule microarray (AID 1124).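 Further: lysate comes from COS7 cells expressing LAP1 and is applied at 0.3 µg/mL; score merges spot fluorescence near 667 nm with signal-to-noise over triplicate slides.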 To be noted: probe aLAP1, fluorescence, higher = more signal.
Another experiment relates to Sam68 (KHDRBS1). As to the kind of experiment: Sam68 small-molecule binders, primary screen, biochemical, small-molecule microarray, 635 nm fluorescence (AID 1125).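 Further: score merges 667 nm channel intensity with signal to noise over triplicate slides.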 Particulars: small-molecule microarray binding, higher = more signal.
Experiment [17] concerns Chordin-like protein 2 (CHRDL2). The experiment is described as follows: CHRDL2 small-molecule binders, primary screen, biochemical, small-molecule microarray, 635 nm fluorescence (AID 1126).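 Further: printed compound slides probed with Chrdl2 protein at 4 µg/mL for 1 h at 4 C; score merges 667 nm emission intensity with signal to noise over three replicate slides.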 To be noted: small-molecule microarray binding, fluorescence 635 nm; higher = more signal.
Experiment [18] deals with Concanavalin-A (Canavalia ensiformis) (UniProt P02866). The experiment is described as follows: ConA small-molecule binders, primary screen, artefact control for SMM control protein annotation, biochemical, small-molecule microarray, Alexa647 label, 635 nm (AID 1127).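 Further: z combines 667 nm emission intensity with signal-to-noise across three replicate slides.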 Particulars: ConA-A647 binding fluorescence, higher = more signal.
Chain of Concanavalin-A (Canavalia ensiformis) (P02866 whole entry, looked up): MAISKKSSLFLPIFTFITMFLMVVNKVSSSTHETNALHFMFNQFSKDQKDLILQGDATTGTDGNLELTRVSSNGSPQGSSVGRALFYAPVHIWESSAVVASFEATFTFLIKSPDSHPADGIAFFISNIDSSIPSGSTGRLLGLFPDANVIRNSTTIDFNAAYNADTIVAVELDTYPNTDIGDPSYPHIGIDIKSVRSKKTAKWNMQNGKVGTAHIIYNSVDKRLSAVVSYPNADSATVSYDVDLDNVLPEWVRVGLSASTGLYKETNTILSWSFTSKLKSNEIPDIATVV

Chain of Torsin-1A-interacting protein 1 (Homo sapiens) (Q5JTV8 whole entry, looked up): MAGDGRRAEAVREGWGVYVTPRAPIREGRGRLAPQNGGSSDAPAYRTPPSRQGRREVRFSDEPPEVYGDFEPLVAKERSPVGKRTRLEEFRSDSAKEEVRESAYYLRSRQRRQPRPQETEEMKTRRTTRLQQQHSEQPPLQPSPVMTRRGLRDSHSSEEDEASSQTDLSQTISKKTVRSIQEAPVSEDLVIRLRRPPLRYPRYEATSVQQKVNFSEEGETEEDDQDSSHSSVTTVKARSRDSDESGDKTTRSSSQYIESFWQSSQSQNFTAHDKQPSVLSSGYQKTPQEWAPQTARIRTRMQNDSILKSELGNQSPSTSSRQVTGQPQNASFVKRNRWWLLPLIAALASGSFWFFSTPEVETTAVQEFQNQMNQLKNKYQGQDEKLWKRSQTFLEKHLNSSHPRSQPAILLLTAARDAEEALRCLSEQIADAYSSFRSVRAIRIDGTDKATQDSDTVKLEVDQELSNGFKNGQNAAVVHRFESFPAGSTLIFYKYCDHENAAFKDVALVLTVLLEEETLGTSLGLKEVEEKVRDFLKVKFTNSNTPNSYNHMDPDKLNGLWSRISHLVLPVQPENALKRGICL
Chain of Albumin (Bos taurus) (P02769 whole entry, looked up): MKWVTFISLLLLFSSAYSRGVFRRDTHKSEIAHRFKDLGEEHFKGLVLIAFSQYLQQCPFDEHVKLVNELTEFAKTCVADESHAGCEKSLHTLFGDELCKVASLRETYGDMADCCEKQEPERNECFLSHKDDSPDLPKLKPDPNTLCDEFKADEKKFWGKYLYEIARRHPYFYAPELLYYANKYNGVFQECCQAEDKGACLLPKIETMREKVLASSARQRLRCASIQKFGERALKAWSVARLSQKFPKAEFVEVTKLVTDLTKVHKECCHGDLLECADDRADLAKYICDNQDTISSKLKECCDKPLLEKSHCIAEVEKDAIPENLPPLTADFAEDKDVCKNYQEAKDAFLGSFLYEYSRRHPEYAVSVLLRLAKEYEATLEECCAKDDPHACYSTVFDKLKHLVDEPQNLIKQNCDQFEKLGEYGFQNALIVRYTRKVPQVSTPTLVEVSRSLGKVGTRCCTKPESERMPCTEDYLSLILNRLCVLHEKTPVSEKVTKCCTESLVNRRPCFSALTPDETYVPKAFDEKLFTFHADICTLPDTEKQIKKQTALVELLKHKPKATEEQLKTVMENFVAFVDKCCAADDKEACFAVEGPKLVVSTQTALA

As to `C=C(CCCC)/C(=C/C[C@@H](OC(=O)c1ccncc1)c1ccccc1OCCO)c1cc(C(=O)OC)ccc1OC`, the composite z-score was 1.4 in experiment [1]; 0.0979 in experiment [3]; -0.154 in experiment [4]; -0.351 in [5]; -0.0735 in [6]; -0.0626 in experiment [7]. For the same molecule, the composite z-score in [8] was -0.518; in experiment [9] it was 0.603; in experiment [10] it was 1.93; with Albumin (Bos taurus), 0.865; in experiment [12] it was 0.125; in experiment [13] it was -0.0317. The composite z-score is 0.616 in experiment [14]; 1.28 in experiment [15]; 0.902 in [16]; 1.25 in the experiment on Sam68 (KHDRBS1); -0.0027 in experiment [17]; -0.251 in experiment [18]. Besides, in experiment [2], the z-score is -2.61. Besides, the composite Z-score in [11] is -0.0662 (inactive).
With `COCCOC(=O)N1C(=O)[C@@]2(c3cc(C#CCNC(N)=O)ccc31)[C@H](C(N)=O)[C@H]1C(=O)O[C@H](c3ccccc3)[C@H](c3ccccc3)N1[C@@H]2c1ccc(OCCO)cc1`, the composite z-score in experiment [1] was 1.29; in [3], 0.582; in experiment [4], 0.701; in [5], 0.257; in [6], -0.1; in [7], -0.156. In addition, the composite z-score in experiment [8] is 0.271; in experiment [9], 1.03; in [10], 0.617; in the experiment with Albumin (Bos taurus) it was -0.217; in experiment [12], 0.276; in experiment [13] it was -0.0979. Moreover, the composite z-score in experiment [14] is 0.52; in experiment [15] it was 0.475; in experiment [16], 0.53; with Sam68 (KHDRBS1), 0.815; in [17] it was 1.03; in experiment [18], 1.09. The z-score in experiment [2] is -1.11. Further, the composite Z-score in experiment [11] is 0.462 (inactive).
Turning to `CCCCC(=C=CC[C@H](O)c1ccccc1OCCO)C[C@H](O)c1ccccn1`, the composite z-score in experiment [1] was 0.0797; in experiment [3], 0.377; in [4], -0.0455; in experiment [5], -0.351; in [6] it was -0.126; in [7] it was -0.0769. Also, the composite z-score in [8] is -0.388; in experiment [9], 0.934; in experiment [10], 0.697; in the experiment with Albumin (Bos taurus), 0.0165; in [12] it was 0.0311; in [13], -0.164. Moreover, the composite z-score in experiment [14] was 0.557; in experiment [15] it was -0.137; in experiment [16], 0.271; in the experiment with Sam68 (KHDRBS1), -0.0949; in experiment [17], 0.547; in experiment [18], 0.319. In experiment [2], this molecule yielded a z-score of -0.619. Besides, the composite Z-score in experiment [11] was -0.452 (inactive).
`CN(C)C(=O)[C@@]1(CCC(=O)OC(C)(C)C)N=C(c2ccc(OCCCO)cc2)O[C@H]1c1ccccc1N=[N+]=[N-]`: the composite z-score in experiment [1] stood at 1.54; in experiment [3], 0.494; in [4], 1.61; in experiment [5], 0.727; in experiment [6] it was 0.0839; in [7], 0.246. In addition, the composite z-score was 0.948 in [8]; 2.15 in experiment [9]; 2.63 in experiment [10]; 1.03 with Albumin (Bos taurus); 0.315 in experiment [12]; -0.0129 in [13]. The composite z-score in experiment [14] was 0.812; in experiment [15], 3.31; in experiment [16], 1.25; in the experiment with Sam68 (KHDRBS1), 1.3; in experiment [17] it was -0.18; in experiment [18], 1.11. The z-score in [2] turned out to be 1.58. Moreover, the composite Z-score in experiment [11] was 0.0421 (inactive).
For the molecule `Cc1ccc(S[C@]2(C(=O)O)CC(=O)N(C3CCCCC3)[C@@H]2c2ccc(CO)cc2)cc1`, the composite z-score in experiment [1] was 0.755; in [3] it was -0.442; in [4], 0.381; in [5], -1.39; in experiment [6], 0.0581; in experiment [7] it was 0.428. In addition, the composite z-score is 1.1 in [8]; 0.578 in experiment [9]; 0.842 in experiment [10]; 0.242 with Albumin (Bos taurus); -0.398 in experiment [12]; 0.0394 in experiment [13]. For the same molecule, the composite z-score in experiment [14] was 0.714; in experiment [15] it was 1.29; in [16], 0.975; with Sam68 (KHDRBS1), 1.31; in experiment [17], -0.134; in [18] it was 1.16. In [2], the z-score is -1.2. The composite Z-score in experiment [11] was 0.842 (inactive).
Consider `CN(C)C(=O)[C@@]1(CCC(=O)OC(C)(C)C)COC(c2ccc(OCCCO)cc2)=N1`, for which the composite z-score in [1] is 1.08; in experiment [3], -1.04; in [4], 0.38; in experiment [5], 0.816; in experiment [6], -0.127; in experiment [7] it was 0.261. The composite z-score in experiment [8] was 1.52; in experiment [9] it was 1.54; in [10], 0.728; with Albumin (Bos taurus), 0.655; in experiment [12], -0.119; in experiment [13] it was -0.0508. Moreover, the composite z-score in [14] is 0.841; in experiment [15] it was 3.29; in experiment [16], 0.723; in the experiment with Sam68 (KHDRBS1) it was 0.502; in experiment [17], -1.46; in experiment [18], 0.673. In experiment [2], the z-score is -0.594. In addition, the composite Z-score in experiment [11] is 0.142 (inactive).
